{
  "source": "PubChem BioAssay AID686978",
  "about": "(National Center for Advancing Translational Sciences (NCATS), 2013)",
  "note": "Hit rate of the full screen: of about 420,000 compounds, about 64,000 (15%) were called active. About 27% were inconclusive and are not listed. The call rests on the fitted dose curve; in most records, active means well fitted inhibition curve with a large enough effect; inconclusive means small, poorly fitted or top-dose-only effect; inactive means flat fitted curve, though single readings scatter. The list is a sample of the results. On the % scale 0 is the no-effect control and ±100 the full control effect; potency means the concentration at half of the fitted maximal effect.",
  "data": [
    {"experiment": "qHTS for Inhibitors of human tyrosyl-DNA phosphodiesterase 1 (TDP1): qHTS in cells in absence of CPT; further: nearly all actives have a fitted effect of over 55% in size", "conditions": "DT40 Tdp1-/- hTDP1 cells, no CPT, ATP luminescence, 48 h; activity change, negative = growth inhibition: at 46.2 µM (top of the series)", "summary_of_the_method": "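No-CPT arm: Tdp1-/-;hTDP1 DT40 cells (400/well) plus compounds, incubated ≥48 hr at 37 °C. Readout CellTiter-Glo luminescence.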", "values": [
      {"smiles": "NNC(=O)CSc1nnc(-c2ccccc2)n1-c1ccccc1", "activity change, negative = growth inhibition": "-0.662% (inactive)"},
      {"smiles": "Nc1cccc(CCc2nc3ccccc3[nH]2)c1", "activity change, negative = growth inhibition": "-16.2% (inactive)"},
      {"smiles": "CCc1ccc(C(=O)OCC(=O)Nc2cccc(S(=O)(=O)NC3=NCCCCC3)c2)cc1", "activity change, negative = growth inhibition": "-16.1% (inactive)"},
      {"smiles": "CCOc1c(Br)cc(/C=C2\\C(=O)N(CCC#N)N=C2C)cc1OC", "Potency": "29.1 µM (active)"},
      {"smiles": "Cc1cccc(C(=O)Nc2ccc(C(=O)/C=C/c3cccs3)cc2)c1", "Potency": "16.4 µM (active)"},
      {"smiles": "Clc1ccc(-n2nnnc2CN2CCCCC2)cc1Cl", "Potency": "inactive"},
      {"smiles": "CC1(C(=O)Nc2cccc3c2CCCC3)CCN1C(=O)CCc1ccc(Cl)cc1Cl", "note": "(stereo not given)", "Potency": "23.1 µM (active)"},
      {"smiles": "COc1cccc(NC(=O)c2cc(S(=O)(=O)N3CCc4ccccc43)cn2C)c1", "activity change, negative = growth inhibition": "-1.2% (inactive)"},
      {"smiles": "COc1ccccc1C(=O)NNC(=O)CCN1C(=O)/C(=C\\c2ccccc2)SC1=S", "activity change, negative = growth inhibition": "-25.6% (inactive)"},
      {"smiles": "O=C(COc1ccc(S(=O)(=O)N2CCCCC2)cc1)NCc1ccccn1", "activity change, negative = growth inhibition": "-9.77% (inactive)"},
      {"smiles": "CCOC(=O)N1CCC(NC(=O)Cn2cc3c(n2)CCCCC3)CC1", "activity change, negative = growth inhibition": "-11.3% (inactive)"},
      {"smiles": "CCOC(=O)c1nnn(CC(=O)NC(=O)Nc2ccccc2F)c1C(=O)OCC", "activity change, negative = growth inhibition": "-18.3% (inactive)"},
      {"smiles": "CCOc1cc(/C=N/O)cc(Br)c1OC", "activity change, negative = growth inhibition": "-23.1% (inactive)"},
      {"smiles": "CN(C(=O)c1cccc(NC(=O)C2CCN(C(=O)OC(C)(C)C)CC2)c1)C1CCC1", "activity change, negative = growth inhibition": "-24.9% (inactive)"},
      {"smiles": "O=[N+]([O-])c1ccccc1/C=C/CN1CCC(O)CC1", "activity change, negative = growth inhibition": "10.5% (inactive)"},
      {"smiles": "CCOC(=O)C1CCN(C(=O)Nc2ccc(Cl)cc2)CC1", "activity change, negative = growth inhibition": "-21.3% (inactive)"},
      {"smiles": "CC(=O)Nc1ccc(S(=O)(=O)N2CCN(CCCOc3cc(C)ccc3C)CC2)cc1", "Potency": "18.4 µM (active)"},
      {"smiles": "Cc1c(NC(=O)CCCOc2ccccc2)cccc1[N+](=O)[O-]", "activity change, negative = growth inhibition": "-19.6% (inactive)"},
      {"smiles": "C=CCNC(=S)NNC(=O)c1cc(Cl)ccc1OC", "activity change, negative = growth inhibition": "3.87% (inactive)"},
      {"smiles": "COc1ccc(CN(C)C(=O)c2cc(-c3ccc(C)cc3C)nc3ccccc23)c(OC)c1OC", "Potency": "11.6 µM (active)"},
      {"smiles": "Cn1c(=O)n(C)c2cc(NS(=O)(=O)c3ccc(F)cc3)ccc21", "activity change, negative = growth inhibition": "-75.4% (inactive)"},
      {"smiles": "Cc1cccc(C)c1NC(=O)Nc1ccccc1-n1ccnc1", "activity change, negative = growth inhibition": "2.52% (inactive)"},
      {"smiles": "O=C1c2ccccc2C(=O)N1Cc1cc(-c2ccccc2Cl)no1", "activity change, negative = growth inhibition": "-2.31% (inactive)"},
      {"smiles": "CCOC(=O)CNC(=O)CN1C(=O)CCSc2ccccc21", "activity change, negative = growth inhibition": "1.6% (inactive)"},
      {"smiles": "CC(=O)Nc1ccc(NC(=O)CSCc2cnn(-c3ccccc3)c2-n2cccc2)cc1", "activity change, negative = growth inhibition": "-14.5% (inactive)"},
      {"smiles": "CC(=O)NCCNC(=O)c1cc(-c2cccc3ccccc23)nc2ccccc12", "activity change, negative = growth inhibition": "9.72% (inactive)"},
      {"smiles": "O=C(NC1CCCCC1)c1ccc2c(=O)n(CC3CCCO3)c(=O)[nH]c2c1", "note": "(stereo not given)", "activity change, negative = growth inhibition": "-17.9% (inactive)"},
      {"smiles": "CNc1cc(-c2c(OC)cccc2OC)ncn1", "activity change, negative = growth inhibition": "1.04% (inactive)"},
      {"smiles": "COc1cc(OC)cc(C(=O)OCC(=O)Nc2ccc(F)cc2F)c1", "activity change, negative = growth inhibition": "1.65% (inactive)"},
      {"smiles": "CCC(Sc1nnc(-c2ccc(OC)cc2)c(-c2ccc(OC)cc2)n1)C(=O)NC1CCCCC1", "note": "(stereo not given)", "Potency": "13 µM (active)"}
    ]}
  ]
}
